Assay outcomes as filed in PubChem BioAssay.
A selection: hits, their analogues and other compounds. The true share with any hit is near 2.2%.
IEC-6 cytotox: cytotoxicity in IEC-6 intestinal epithelial cells, primary screen, cytotoxicity control for KLF5 inhibitor project, cell-based, luminescence; AID 1825, 2009; IEC-6 cytotoxicity, luminescence viability; hit rate 0.78% among 290,000; inhibition, % at 5 µM; in the data active = inhibition above about 22%;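 also: 0% = plate median of test compound wells and 100% = cytotoxic reference compound wells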
BaF3 parental: parental Ba/F3 cell viability inhibition, counter-screen for JAK2V617F inhibitor project, murine pro-B, CellTiter-Glo luminescence | CellTiter-Glo ATP luminescence | hit rate 1.1% among 220,000 | inhibition, % at 5.6 µM;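 active = inhibition above a per-campaign cutoff, the mean inhibition of all tested compounds plus 3 SD, cut at about 27% in these data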;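 also: 0% = DMSO wells and 100% = JAK Inhibitor I control wells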
aSyn 5UTR inh: MLPCN primary screen, SNCA 5' untranslated region; alpha-synuclein 5'UTR reporter, inhibitor activity; hit rate 0.82% among 300,000; inhibition, % (tested at 7.5 µM); AID 1813, 2009; in the data active = inhibition above about 60%; inconclusive = no clear call, values can overlap the other calls;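 also: H4 neuroglioblastoma cells stably carrying SNCA 5'UTR luciferase fusion; 0% = DMSO wells and 100% = positive control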
Ba/F3 V617F tox: reduced viability of JAK2V617F-dependent Ba/F3 cells, primary screen, JAK2V617F inhibitor project, cell-based, Ba/F3 EpoR-JAK2V617F, luminescence. inhibition, % at 5.6 µM. AID 1446, 2008. hit rate 1.1% among 220,000. ATP luminescence;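 active = inhibition above the campaign mean plus 3 SD over all tested compounds, cut at about 24% in these data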;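 also: cytokine-independent growth of Ba/F3 cells driven by EpoR plus mutant JAK2; 0% = DMSO-treated cells and 100% = JAK inhibitor I control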
APP transl inh: inhibitors of APP translation via 5'UTR reporter, primary screen, APP 5'UTR luciferase, SH-SY5Y cells | inhibition, % at 2 µM | SH-SY5Y APP 5'UTR-luciferase reporter, luminescence | hit rate 0.82% among 190,000;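 active = inhibition above a set limit, derived from the sample mean plus 3 SD, cut at about 45% in these data; inconclusive = one replicate passes the limit while the other fails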
KLF5 inh: KLF5 expression inhibitors, primary screen, DLD-1 cells, luminescence. hit rate 0.23% among 290,000. AID 1700, 2009. inhibition, % at 5 µM. DLD-1 KLF5 promoter-luciferase reporter;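 active = inhibition above a per-plate limit of that plate's mean compound inhibition plus 3 SD, cut at about 60% in these data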;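 also: 0% = DMSO wells and 100% = LY294002 at 200 µM; higher means less KLF5 promoter-driven luciferase light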
Active calls of the source: *; u = inconclusive; x = not tested or not shown.

SMILES | IEC-6 cytotox | BaF3 parental | aSyn 5UTR inh | Ba/F3 V617F tox | APP transl inh | KLF5 inh
Nc1ccn([C@@H]2O[C@H](CO)[C@@H](O)C2O)c(=O)n1 (stereo partly specified) | 92.8* | 72.0* | 72.3* | 74.8* | x | 29.0
O=C(Nc1ccc(OCc2ccccc2Cl)cc1)c1cccnc1 | 16.9 | x | 90.3* | x | x | -0.8
Cc1ccc(C(=O)N/N=C/c2cccc(OC(=O)/C=C/c3ccco3)c2)cn1 | -3.8 | 3.7 | -99.6 | -0.4 | -3.0 | -22.6
COc1cccc(-n2c(-c3cccc(S(=O)(=O)N(C)C)c3)n[nH]c2=S)c1 | 3.0 | 5.5 | 23.9 | 1.2 | -8.2 | -11.4
CC1CCCCC1NC(=O)C1CCC(CNS(=O)(=O)c2cccc3cccnc23)CC1 (stereo unspecified) | -1.5 | x | 25.7 | x | x | -1.9
CCC(=O)N1CCN(c2ccccc2NC(=O)Cc2ccccc2)CC1 | 3.6 | 1.4 | 7.3 | -2.7 | -16.1 | -3.8
CCOC(=O)c1c(C)nc2cc(C)ccn12 | -6.2 | 2.7 | -9.9 | 1.7 | -2.4 | -16.6
O=C(N(c1ccccc1)c1ccccc1)N(c1ccccc1)c1ccccc1 | -2.4 | 0.6 | 6.6 | -1.1 | x | -13.5
N#Cc1ccc(-c2nc3cc(Cl)ccc3c(=O)n2O)cc1 | -0.3 | x | -1.2 | x | x | -12.9
COC(=O)C1=C(C)N(CCc2c[nH]c3ccc(OC)cc23)C(=O)C1 | -4.3 | 6.9 | 6.2 | -0.6 | -2.6 | -18.1
CCc1ccc(NC(=O)CSc2nnc(COc3ccc4c(c3)CCCC4)o2)cc1 | 2.6 | 4.0 | 1.2 | 2.2 | 8.8 | -7.5
CC(C)CCN1CCC(n2nccc2NC(=O)c2ccc3c(c2)OCO3)CC1 | -3.0 | x | -36.7 | x | x | -18.2
COC(=O)Cn1ncc2c3ccccc3n(C)c2c1=O | -6.6 | 90.2* | -59.8 | -0.1 | -9.8 | -27.6
Cc1cccc(C)c1NC(=O)CN(C)C(=O)c1ccccc1OCc1ccc(F)cc1 | x | x | -0.4 | x | x | x
Cc1occc1C(=O)N1CCN(c2ncccn2)CC1 | -1.3 | 92.1* | -2.4 | -0.7 | -21.0 | -14.6
COc1ccc(Nc2oc(COc3ccc(C)cc3)nc2C#N)cc1 | 0.4 | 4.3 | 67.9* | 3.9 | -2.4 | -31.3
Cc1ccc2ncnc(Nc3ccccc3)c2c1 | 17.1 | 18.9 | -18.4 | -3.1 | 1.7 | -0.1
Cc1nc(NC2=NCN(CC3CCCO3)CN2)nc2ccccc12 (stereo unspecified) | 3.2 | 34.0* | x | 37.6* | 3.7 | -18.4
C/C(=N\NC(=O)c1nn(C)c(C)c1Br)c1cccc(NC(=O)c2ccoc2C)c1 | 9.8 | 5.1 | -71.3 | 6.8 | -59.4 | -131.4
CCc1ccc(CN2CCC(n3nccc3NC(=O)Cc3ccccc3)CC2)o1 | -5.1 | x | 12.9 | x | x | -24.4
CCN(CC)CCCNc1nc(N)c([N+](=O)[O-])c(N2CCCCCC2)n1 | 7.8 | x | -23.6 | x | x | -88.8
Cc1ccc(-c2nnc(SCC(C)C)n2C)cc1 | -0.3 | 32.6* | -146.0 | 30.2* | -47.0 | -60.9
CC(=O)OCC[n+]1c(C)n(-c2ccccc2)c2ccc(Cl)cc21 | 0.7 | 11.9 | 10.0 | -1.8 | -45.5 | -28.1
CN1Cc2c(N3CCOCC3)nc3sc(C(=O)c4ccc(Br)cc4)c(N)c3c2CC1(C)C | -2.4 | 0.1 | 104.7* | 4.9 | x | -5.1
COc1ccc(-c2cc(=O)c3ccccc3[nH]2)cc1 | 1.0 | 1.7 | -79.1 | -1.1 | -11.9 | 7.4
CC(C)(C)OC(=O)N[C@@H](Cc1ccccc1)c1nnc(S(=O)(=O)Cc2ccccc2)o1 | 4.6 | 8.2 | x | 58.0* | 64.0* | -2.4
CCOC(=O)COc1ccc(S(=O)(=O)Nc2cccc(SC)c2)cc1 | 0.6 | 2.5 | 11.2 | 0.2 | 68.7* | -1.3
C[n+]1ccccc1N1CCN(c2ccccc2Cl)CC1 | -5.2 | 61.8* | -11.6 | 56.2* | 14.0 | -10.4
CS(=O)(=O)N1CCCC(C(=O)NCCCN2CCC(Cc3ccccc3)CC2)C1 (stereo unspecified) | -4.3 | 95.6* | -1.6 | -0.8 | 11.0 | -17.5
CCN1CCN(C(=O)c2ccc(-c3nc4ccccc4s3)s2)CC1 | 1.8 | 5.6 | -65.7 | 3.1 | -131.3 | -104.1
